GPR151 ag – activators of human GPR151, primary screen, cell-based, PathHunter beta-arrestin, luminescence; PathHunter beta-arrestin GPR151 cells; activation, % at 11.2 µM; 650,000 compounds, 1% hits; in the data active = activation above about 4.9%;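 also: 0% = median of compound wells and 100% = cells with positive control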
Target sequence (Q8TDV0 whole entry, looked up): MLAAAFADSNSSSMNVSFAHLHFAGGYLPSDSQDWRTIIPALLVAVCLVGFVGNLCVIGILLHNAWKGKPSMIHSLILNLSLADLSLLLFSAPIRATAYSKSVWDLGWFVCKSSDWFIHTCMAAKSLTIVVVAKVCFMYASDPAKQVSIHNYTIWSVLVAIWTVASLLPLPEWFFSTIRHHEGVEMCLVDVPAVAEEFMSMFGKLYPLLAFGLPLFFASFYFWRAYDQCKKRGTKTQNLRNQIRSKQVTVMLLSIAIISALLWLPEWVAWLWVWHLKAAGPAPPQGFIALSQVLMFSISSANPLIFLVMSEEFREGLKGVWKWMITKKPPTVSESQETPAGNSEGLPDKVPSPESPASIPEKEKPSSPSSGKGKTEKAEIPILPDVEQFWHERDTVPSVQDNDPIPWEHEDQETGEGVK
TEAD-YAP block – TEAD-YAP interaction inhibition, primary screen, TEAD-YAP interaction inhibitor project, luminescence, HEK-TIYL cells. TEAD-Gal4/YAP UAS-luciferase luminescence. 640,000 compounds, 1.4% hits. inhibition, % at 9.12 µM; in the data active = inhibition above about 32%;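 also: 0% = median of test compound wells and 100% = reference inhibitor wells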
MITF primary – MITF inhibitors, primary screen, biochemical, AlphaScreen, human. inhibition, % at 2.6 µM. 650,000 compounds, 0.91% hits. AlphaScreen MITF homodimerization, bead proximity signal; in the data active = inhibition above about 50%;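 also: 0% = vehicle wells with protein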
FBW7 activator – FBW7 E3 ligase activators, primary screen, biochemical, AlphaScreen, human. AID 1259310, 2017. AlphaScreen FBW7–phospho-cyclin E peptide binding, activator screen. normalized activity (activation), % at 26.1 µM. 650,000 compounds, 0.13% hits. F-box/WD repeat-containing protein 7 (Homo sapiens), Q969H0; in the data active = normalized activity above about 1.9%;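 also: purified mutant Fbw7 with reduced substrate affinity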
Numbers without * were called inactive. In the library only some 3.5% were active in any assay of this set; here they are far more common.

SMILES | GPR151 ag | TEAD-YAP block | MITF primary | FBW7 activator
O=C(c1cc(-c2ccncc2)nc2ccc(Cl)cc12)N1CCN(c2ccccn2)CC1 | 0 | 40* | -6 | 0
COc1cc(-c2cc(C(=O)Nc3cc(C)[nH]n3)c3ccccc3n2)cc(OC)c1OC | 0 | 33* | -5 | 0
COc1ccc2c(c1)OC(C)CN(CCC(=O)NC1CCc3ccccc31)C2 (stereo not given) | 0 | -8 | -9 | 0
Cc1n[nH]c(C)c1NC(=S)NC(=O)c1ccccc1 | -1 | 6 | 11 | 1
Oc1ccc(-c2csc(NCc3ccccc3)n2)cc1O | 0 | -82 | 26 | 0
NCCCC[C@@H]1NC(=O)[C@@H]2C[C@H](NC(=O)Nc3ccccc3)CN2C1=O | 0 | -2 | 8 | 0
O=C(Nc1nc2ccccc2s1)c1ccccc1 | -8 | 32* | 0 | 0
COc1cccc(NC(=O)CSc2nc3n[nH]c(C)c3c(=N)n2-c2cccc(C)c2)c1 | 0 | 11 | -1 | 0
COc1ccc(C)cc1-n1c(C)cc(/C=C2/C(=N)N3C=CSC3=NC2=O)c1C | -1 | 51* | 15 | 1
Cc1cc(C)n(CC(C)C(=O)N2CCC3(CC2)NC(=O)c2ccccc2O3)n1 (stereo not given) | -1 | 9 | 17 | 0
COc1ccc(-c2nnc3n2N=C(c2ccc4c(c2)OCCO4)CS3)cc1 | -1 | 46* | 7 | 0
CC(C)c1nc(CNCc2c(C(=O)N3CCCC3)nc3sccn23)cs1 | -2 | -2 | 3 | 0
FC(F)(F)c1ccc(-c2cnnc(N3CCSCC3)n2)cc1 | 2 | -1 | -5 | 0
Cc1ccc(NC(=O)COc2c(C)cccc2C)c(Br)c1 | -1 | -17 | 21 | 2.5*
O=C(Nc1ccc([N+](=O)[O-])cc1)N1CCCCCC1 | 3 | -7 | -4 | 0
Cc1ccc(NC(=O)N2c3ccccc3Sc3ccccc32)c(C)c1 | 0 | -4 | 0 | 1
COc1cc(C(=O)NCC2CCCN2S(=O)(=O)c2ccc(C)cc2)cc(OC)c1OC (stereo not given) | -2 | -6 | -4 | 0
O=C(CN1C(=O)C(c2ccc(F)cc2)=NC12CCCC2)Nc1ccccc1F | 1 | 27 | 2 | 0
O=C(c1cc([N+](=O)[O-])ccc1Cl)N1CCN(c2cccc(Cl)c2)CC1 | -1 | 32* | -12 | 0
COc1cc(CNc2ccnc3c(-c4cccc(F)c4)cnn23)cc(OC)c1OC | 1 | 4 | 9 | 1.9*
O=C(NC(=S)Nc1ccc(Cc2ccncc2)cc1)c1ccc(Cl)cc1Cl | 0 | 22 | -2 | 0
Cc1ncc(CO)c(/C=N/NC(=O)c2ccccc2F)c1O | 0 | -33 | 32 | -2
COc1ccc2cc(-c3nc(-c4ccccc4)no3)c(=O)oc2c1 | 0 | 59* | 4 | 0
COc1ccc(N2CCN(Cc3ccc(F)cc3)C2=O)cc1 | 1 | -12 | -6 | 0
OCCOCCN1CCN(Cc2ccc(Br)cc2)CC1 | 2 | 11 | -9 | 0
SMILES | GPR151 ag | TEAD-YAP block | MITF primary | FBW7 activator
COc1ccc(/C=C(/NC(=O)c2ccccc2)C(=O)N/N=C/c2cccc(O)c2)cc1OC | 0 | 2 | -3 | 0
CCOc1ccc(/C=N/NC(=O)c2ccoc2C)cc1 | -9 | 38* | 11 | 0
COc1ccc2ccccc2c1/C=C/[N+](=O)[O-] | 0 | 49* | 22 | 0
COC(=O)c1cccc(NC(=O)COc2ccc(C)cc2Br)c1 | 1 | 91* | -3 | 0
Cc1c(C(=O)N/N=C/c2cccc(OC(=O)N3CCOCC3)c2)nnn1-c1nonc1N | 1 | 7 | -17 | 0
COc1ccc(C2/C(=C(/O)c3ccc(F)cc3)C(=O)C(=O)N2CCCCCC(=O)O)c(OC)c1 (stereo not given) | 1 | -10 | -10 | 0
COc1ccc(OC)c(C2CC(=O)C3=C(C2)NC(=O)CC3c2cccc(OC)c2OC)c1 (stereo not given) | -1 | -7 | 18 | 0
COC(=O)c1c(NC(=O)c2ccco2)sc(C(=O)Nc2ccc(C)cc2)c1C | 0 | 34* | -4 | 0
CC1(C)Cc2c(c(N3CCOCC3)nc3snc(N)c23)CO1 | 1 | 36* | 7 | 0
CCOC(=O)c1cc(NC(=O)Cn2cc(C=O)c3ccccc32)ccc1Cl | 1 | 35* | 15 | 0
CN1/C(=C\C=C2\NC(=S)N(c3ccccc3)C2=O)C(C)(C)c2ccccc21 | 4 | 20 | 7 | 0
Cc1nc2cc(-c3cccc(F)c3)nn2c(C)c1CCC(=O)O | -3 | 43* | -3 | 0
COC(=O)NCCOc1ccc(C)cc1 | 1 | -3 | -5 | 0
CCC(C)Nc1c(-c2ccc(C)c(C)c2)c(=O)c1=O (stereo not given) | 0 | 52* | -3 | 0
O=S(=O)(c1ccc(F)cc1)N1CCCN(Cc2c(F)cccc2F)CC1 | -1 | 3 | 8 | 0
O=C(Nc1nc(-c2cccc3ccccc23)cs1)c1cc([N+](=O)[O-])ccc1Cl | 0 | 44* | -2 | 0
CCOc1ccc(C(=O)/C=C/c2cc(OC)c(OC)c(OC)c2)cc1 | 2 | 40* | 10 | 0
Cn1c(=O)c2c(nc(NCc3ccccc3)n2Cc2ccc(Cl)cc2Cl)n(C)c1=O | -1 | 4 | 1 | 0
Cc1cc(NC(c2cccc(Br)c2)c2ccc3cccnc3c2O)no1 (stereo not given) | 4 | 84* | 17 | -1
O=C(NCc1cccs1)c1cnn2c1NC(c1ccc(F)cc1)CC2C(F)(F)F (stereo not given) | -1 | -5 | -8 | 0
O=C(COc1ccccc1)NCC(c1ccco1)N1CCN(c2ccccc2)CC1 (stereo not given) | 0 | -4 | 2 | 0
Cc1c(NC(=O)CSc2ccccc2)c(=O)n(-c2ccccc2)n1C | 2 | 8 | -29 | 0
O=S(=O)(Nc1cccc(N2CCC(NCCc3ccco3)CC2)c1)c1ccc(F)cc1 | 1 | -9 | 61* | 1
Cc1c(N=Nc2ccc([N+](=O)[O-])cc2S(=O)(=O)O)co[n+]1[O-] | 1 | 2 | 5 | 0
COc1ccccc1OCC(=O)NCc1nc(-c2cccc(C)c2)no1 | 0 | 11 | -1 | 0
c1csc(CNc2ncnc3nc[nH]c23)c1 | 2 | 5 | 0 | 0
CCOC(=O)c1[nH]c(C)c(CN(C2CCCCC2)S(C)(=O)=O)c1C | 0 | 52* | 5 | 0
COc1cc(Nc2nc(Nc3ccc(N4CCOCC4)cc3)c3[nH]cnc3n2)cc(OC)c1OC | -4 | 64* | 13 | 0

Screening results deposited in PubChem by The Scripps Research Institute Molecular Screening Center.
